PMC7862700, “An all-to-all approach to the identification of sequence-specific readers for epigenetic DNA modifications on cytosine”

How the values were obtained:
Assay in all cases: DAPPL (digital affinity profiling via proximity ligation, sequencing); 10 mM Tris-HCl pH 7.5, 50 mM NaCl, 1 mM DTT, 4% glycerol, room temperature, 30 min; GST-TFs on glutathione beads, 16-mer random dsDNA library, 0.1% formaldehyde crosslink after washing; high values mean tight binding
Details in all cases: protein: recombinant; tags: N-terminal GST; dsDNA, one strand shown
ERF = biological target: T1, ERF (Homo sapiens, UniProt P50548 1-548)
T1 sequence: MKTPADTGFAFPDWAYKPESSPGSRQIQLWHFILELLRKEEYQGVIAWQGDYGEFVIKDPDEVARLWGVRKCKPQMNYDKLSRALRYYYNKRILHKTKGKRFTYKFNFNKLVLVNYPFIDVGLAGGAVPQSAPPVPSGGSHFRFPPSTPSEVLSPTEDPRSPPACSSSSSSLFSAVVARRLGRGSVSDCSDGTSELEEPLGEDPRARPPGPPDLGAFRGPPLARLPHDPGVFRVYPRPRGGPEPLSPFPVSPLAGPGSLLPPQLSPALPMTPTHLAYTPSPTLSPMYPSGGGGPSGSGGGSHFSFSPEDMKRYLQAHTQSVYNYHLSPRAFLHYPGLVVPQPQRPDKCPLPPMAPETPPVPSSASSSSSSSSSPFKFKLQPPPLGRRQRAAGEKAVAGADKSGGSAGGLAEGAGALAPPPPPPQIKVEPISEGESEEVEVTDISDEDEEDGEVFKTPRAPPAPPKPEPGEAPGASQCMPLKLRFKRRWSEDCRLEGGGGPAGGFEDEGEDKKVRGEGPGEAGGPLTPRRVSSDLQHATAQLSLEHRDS
Outline: (§1)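 Binding signal is each hexamer's read frequency for a factor divided by its frequency in the tag-only sample. The factors were GST-fused human transcription factors from yeast, captured on glutathione beads, DNA-barcoded and pooled with that sample. Pools were incubated with 200 nmole of a random double-stranded 16-mer DNA library in Tris/NaCl/DTT/glycerol buffer at room temperature for 30 min, then washed, crosslinked with 0.1% formaldehyde, proximity-ligated with BsaI/T4 ligase (1 h, 37 °C), PCR-amplified and sequenced on an Illumina NextSeq500.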

ETV3L = biological target: T2, ETV3L (Homo sapiens, UniProt Q6ZN32 1-361)
T2 sequence: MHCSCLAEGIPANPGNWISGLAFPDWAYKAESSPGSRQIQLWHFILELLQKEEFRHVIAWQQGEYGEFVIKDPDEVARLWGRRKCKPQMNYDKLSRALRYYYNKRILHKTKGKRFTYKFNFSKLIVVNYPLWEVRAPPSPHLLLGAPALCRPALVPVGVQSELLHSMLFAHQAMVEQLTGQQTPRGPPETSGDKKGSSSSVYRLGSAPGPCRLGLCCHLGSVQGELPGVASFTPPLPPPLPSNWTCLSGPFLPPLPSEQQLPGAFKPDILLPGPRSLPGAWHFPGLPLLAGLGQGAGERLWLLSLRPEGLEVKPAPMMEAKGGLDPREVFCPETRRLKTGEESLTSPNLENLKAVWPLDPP
Outline: as §1

ETS2 = biological target: T3, ETS2 (Homo sapiens, UniProt P15036 1-469)
T3 sequence: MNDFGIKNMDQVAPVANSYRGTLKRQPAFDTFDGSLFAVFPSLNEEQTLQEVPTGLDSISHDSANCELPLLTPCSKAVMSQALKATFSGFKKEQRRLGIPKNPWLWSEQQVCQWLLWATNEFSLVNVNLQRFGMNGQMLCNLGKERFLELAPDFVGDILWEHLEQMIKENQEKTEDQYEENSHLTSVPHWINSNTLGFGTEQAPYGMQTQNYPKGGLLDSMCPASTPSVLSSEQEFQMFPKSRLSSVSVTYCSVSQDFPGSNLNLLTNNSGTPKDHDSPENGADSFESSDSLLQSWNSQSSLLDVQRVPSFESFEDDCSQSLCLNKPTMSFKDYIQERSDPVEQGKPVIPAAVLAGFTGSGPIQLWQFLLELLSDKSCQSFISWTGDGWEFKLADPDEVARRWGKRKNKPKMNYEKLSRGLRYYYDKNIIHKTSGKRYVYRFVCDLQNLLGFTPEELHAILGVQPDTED
Outline: as §1

SPDEF = biological target: T4, SPDEF (Homo sapiens, UniProt O95238 1-335)
T4 sequence: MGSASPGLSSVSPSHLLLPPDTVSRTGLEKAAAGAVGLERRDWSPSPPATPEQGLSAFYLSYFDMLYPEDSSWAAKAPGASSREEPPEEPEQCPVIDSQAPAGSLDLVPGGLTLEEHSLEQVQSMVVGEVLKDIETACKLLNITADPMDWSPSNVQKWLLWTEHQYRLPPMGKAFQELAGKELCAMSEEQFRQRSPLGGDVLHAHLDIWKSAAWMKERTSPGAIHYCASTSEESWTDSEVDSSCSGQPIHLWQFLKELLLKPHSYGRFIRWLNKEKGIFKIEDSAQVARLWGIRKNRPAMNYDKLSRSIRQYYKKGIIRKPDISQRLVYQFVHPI
Outline: as §1

ETV7 = biological target: T5, ETV7 (Homo sapiens, UniProt Q9Y603 1-341)
T5 sequence: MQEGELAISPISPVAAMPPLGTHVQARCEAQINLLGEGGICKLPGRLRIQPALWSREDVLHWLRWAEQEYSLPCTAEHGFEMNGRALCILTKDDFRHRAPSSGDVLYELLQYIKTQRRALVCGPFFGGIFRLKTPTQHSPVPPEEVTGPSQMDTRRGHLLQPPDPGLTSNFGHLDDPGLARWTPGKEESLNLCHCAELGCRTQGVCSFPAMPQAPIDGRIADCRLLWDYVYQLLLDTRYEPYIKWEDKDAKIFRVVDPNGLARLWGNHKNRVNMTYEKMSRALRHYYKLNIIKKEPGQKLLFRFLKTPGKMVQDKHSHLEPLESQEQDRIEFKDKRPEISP
Outline: as §1

ELF5 = biological target: T6, ELF5 (Homo sapiens, UniProt Q9UKW6-2 1-255)
T6 sequence: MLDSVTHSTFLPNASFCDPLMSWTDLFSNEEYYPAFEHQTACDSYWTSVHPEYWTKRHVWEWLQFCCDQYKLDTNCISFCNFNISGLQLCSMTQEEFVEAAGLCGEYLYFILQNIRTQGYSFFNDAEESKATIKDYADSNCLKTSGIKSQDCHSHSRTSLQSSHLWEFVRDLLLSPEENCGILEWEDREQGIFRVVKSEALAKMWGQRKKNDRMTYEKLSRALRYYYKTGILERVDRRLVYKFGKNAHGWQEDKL
Outline: as §1

ETV3 = biological target: T7, ETV3 (Homo sapiens, UniProt P41162-2 1-143)
T7 sequence: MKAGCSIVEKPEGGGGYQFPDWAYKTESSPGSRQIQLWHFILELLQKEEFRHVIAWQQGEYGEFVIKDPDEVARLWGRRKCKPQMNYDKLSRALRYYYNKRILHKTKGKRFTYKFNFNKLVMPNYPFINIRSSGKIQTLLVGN
Outline: as §1

ETV6 = ETV6 (Homo sapiens, UniProt P41212 1-452)
Outline: as §1

Sequence of ETV6 (P41212 whole entry): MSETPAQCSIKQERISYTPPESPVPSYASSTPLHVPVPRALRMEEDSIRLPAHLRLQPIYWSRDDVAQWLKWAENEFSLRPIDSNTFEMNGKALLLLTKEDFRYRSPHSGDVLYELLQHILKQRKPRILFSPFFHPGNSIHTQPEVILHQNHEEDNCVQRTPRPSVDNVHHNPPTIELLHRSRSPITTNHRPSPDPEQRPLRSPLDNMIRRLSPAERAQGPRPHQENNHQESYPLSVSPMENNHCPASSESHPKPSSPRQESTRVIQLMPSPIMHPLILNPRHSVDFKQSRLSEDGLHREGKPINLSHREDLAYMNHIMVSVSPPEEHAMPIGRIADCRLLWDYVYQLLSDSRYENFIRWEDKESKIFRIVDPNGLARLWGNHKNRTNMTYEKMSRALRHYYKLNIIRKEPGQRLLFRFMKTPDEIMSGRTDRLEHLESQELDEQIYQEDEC

Sequence | binding signal (ERF) | binding signal (ETV3L) | binding signal (ETS2) | binding signal (SPDEF) | binding signal (ETV7) | binding signal (ELF5) | binding signal (ETV3) | binding signal (ETV6)
CTTAGA | 1.18 fold enrichment (6-mer frequency, TF over GST control) | 1.17 fold enrichment (6-mer frequency, TF over GST control) | 1.06 fold enrichment (6-mer frequency, TF over GST control) | 1.16 fold enrichment (6-mer frequency, TF over GST control) | 1.07 fold enrichment (6-mer frequency, TF over GST control) | 1.04 fold enrichment (6-mer frequency, TF over GST control) | 1.07 fold enrichment (6-mer frequency, TF over GST control) | 1.11 fold enrichment (6-mer frequency, TF over GST control)
ATATAG | 1.12 fold enrichment (6-mer frequency, TF over GST control) | 1.11 fold enrichment (6-mer frequency, TF over GST control) | 1.11 fold enrichment (6-mer frequency, TF over GST control) | 1.14 fold enrichment (6-mer frequency, TF over GST control) | 1.24 fold enrichment (6-mer frequency, TF over GST control) | 1.13 fold enrichment (6-mer frequency, TF over GST control) | 1.19 fold enrichment (6-mer frequency, TF over GST control) | 1.17 fold enrichment (6-mer frequency, TF over GST control)
ATTACA | 1.16 fold enrichment (6-mer frequency, TF over GST control) | 1.1 fold enrichment (6-mer frequency, TF over GST control) | 1.11 fold enrichment (6-mer frequency, TF over GST control) | 1.18 fold enrichment (6-mer frequency, TF over GST control) | 1.08 fold enrichment (6-mer frequency, TF over GST control) | 1.08 fold enrichment (6-mer frequency, TF over GST control) | 1.04 fold enrichment (6-mer frequency, TF over GST control) | 1.15 fold enrichment (6-mer frequency, TF over GST control)
ATGCGA | 1.16 fold enrichment (6-mer frequency, TF over GST control) | 1.24 fold enrichment (6-mer frequency, TF over GST control) | 1.19 fold enrichment (6-mer frequency, TF over GST control) | 1.18 fold enrichment (6-mer frequency, TF over GST control) | 1.28 fold enrichment (6-mer frequency, TF over GST control) | 1.16 fold enrichment (6-mer frequency, TF over GST control) | 1.32 fold enrichment (6-mer frequency, TF over GST control) | 1.23 fold enrichment (6-mer frequency, TF over GST control)
TTCAAT | 1.32 fold enrichment (6-mer frequency, TF over GST control) | 1.47 fold enrichment (6-mer frequency, TF over GST control) | 1.42 fold enrichment (6-mer frequency, TF over GST control) | 1.32 fold enrichment (6-mer frequency, TF over GST control) | 1.3 fold enrichment (6-mer frequency, TF over GST control) | 1.26 fold enrichment (6-mer frequency, TF over GST control) | 1.37 fold enrichment (6-mer frequency, TF over GST control) | 1.35 fold enrichment (6-mer frequency, TF over GST control)
ATTTCT | 1.35 fold enrichment (6-mer frequency, TF over GST control) | 1.49 fold enrichment (6-mer frequency, TF over GST control) | 1.54 fold enrichment (6-mer frequency, TF over GST control) | 1.4 fold enrichment (6-mer frequency, TF over GST control) | 1.47 fold enrichment (6-mer frequency, TF over GST control) | 1.5 fold enrichment (6-mer frequency, TF over GST control) | 1.42 fold enrichment (6-mer frequency, TF over GST control) | 1.39 fold enrichment (6-mer frequency, TF over GST control)
TATAAT | 1.25 fold enrichment (6-mer frequency, TF over GST control) | 1.23 fold enrichment (6-mer frequency, TF over GST control) | 1.19 fold enrichment (6-mer frequency, TF over GST control) | 1.27 fold enrichment (6-mer frequency, TF over GST control) | 1.17 fold enrichment (6-mer frequency, TF over GST control) | 1.18 fold enrichment (6-mer frequency, TF over GST control) | 1.19 fold enrichment (6-mer frequency, TF over GST control) | 1.24 fold enrichment (6-mer frequency, TF over GST control)
CTTAAA | 1.17 fold enrichment (6-mer frequency, TF over GST control) | 1.3 fold enrichment (6-mer frequency, TF over GST control) | 1.28 fold enrichment (6-mer frequency, TF over GST control) | 1.27 fold enrichment (6-mer frequency, TF over GST control) | 1.19 fold enrichment (6-mer frequency, TF over GST control) | 1.16 fold enrichment (6-mer frequency, TF over GST control) | 1.22 fold enrichment (6-mer frequency, TF over GST control) | 1.26 fold enrichment (6-mer frequency, TF over GST control)
TACCTC | 1.32 fold enrichment (6-mer frequency, TF over GST control) | 1.43 fold enrichment (6-mer frequency, TF over GST control) | 1.26 fold enrichment (6-mer frequency, TF over GST control) | 1.23 fold enrichment (6-mer frequency, TF over GST control) | 1.19 fold enrichment (6-mer frequency, TF over GST control) | 1.29 fold enrichment (6-mer frequency, TF over GST control) | 1.25 fold enrichment (6-mer frequency, TF over GST control) | 1.11 fold enrichment (6-mer frequency, TF over GST control)
CTTATC | 1.12 fold enrichment (6-mer frequency, TF over GST control) | 1.22 fold enrichment (6-mer frequency, TF over GST control) | 1.12 fold enrichment (6-mer frequency, TF over GST control) | 1.23 fold enrichment (6-mer frequency, TF over GST control) | 1.1 fold enrichment (6-mer frequency, TF over GST control) | 1.17 fold enrichment (6-mer frequency, TF over GST control) | 1.15 fold enrichment (6-mer frequency, TF over GST control) | 1.1 fold enrichment (6-mer frequency, TF over GST control)
GATTCA | 1.06 fold enrichment (6-mer frequency, TF over GST control) | 1.19 fold enrichment (6-mer frequency, TF over GST control) | 1.18 fold enrichment (6-mer frequency, TF over GST control) | 1.12 fold enrichment (6-mer frequency, TF over GST control) | 1.09 fold enrichment (6-mer frequency, TF over GST control) | 1.05 fold enrichment (6-mer frequency, TF over GST control) | 1.2 fold enrichment (6-mer frequency, TF over GST control) | 1.13 fold enrichment (6-mer frequency, TF over GST control)
AAATGA | 1.42 fold enrichment (6-mer frequency, TF over GST control) | 1.29 fold enrichment (6-mer frequency, TF over GST control) | 1.29 fold enrichment (6-mer frequency, TF over GST control) | 1.18 fold enrichment (6-mer frequency, TF over GST control) | 1.42 fold enrichment (6-mer frequency, TF over GST control) | 1.25 fold enrichment (6-mer frequency, TF over GST control) | 1.43 fold enrichment (6-mer frequency, TF over GST control) | 1.47 fold enrichment (6-mer frequency, TF over GST control)
ACCTAC | 1.17 fold enrichment (6-mer frequency, TF over GST control) | 1.26 fold enrichment (6-mer frequency, TF over GST control) | 1.2 fold enrichment (6-mer frequency, TF over GST control) | 1.17 fold enrichment (6-mer frequency, TF over GST control) | 1.09 fold enrichment (6-mer frequency, TF over GST control) | 1.29 fold enrichment (6-mer frequency, TF over GST control) | 1.25 fold enrichment (6-mer frequency, TF over GST control) | 1.32 fold enrichment (6-mer frequency, TF over GST control)
CTCCCC | 1.51 fold enrichment (6-mer frequency, TF over GST control) | 1.29 fold enrichment (6-mer frequency, TF over GST control) | 1.33 fold enrichment (6-mer frequency, TF over GST control) | 1.28 fold enrichment (6-mer frequency, TF over GST control) | 1.37 fold enrichment (6-mer frequency, TF over GST control) | 1.33 fold enrichment (6-mer frequency, TF over GST control) | 1.38 fold enrichment (6-mer frequency, TF over GST control) | 1.36 fold enrichment (6-mer frequency, TF over GST control)
